In publication PMC7862700, “An all-to-all approach to the identification of sequence-specific readers for epigenetic DNA modifications on cytosine”:

How the values were obtained:
Assay in all cases: DAPPL (digital affinity profiling via proximity ligation, sequencing); 10 mM Tris-HCl pH 7.5, 50 mM NaCl, 1 mM DTT, 4% glycerol, room temperature, 30 min; GST-TFs on glutathione beads, 16-mer random dsDNA library, 0.1% formaldehyde crosslink after washing; high values mean tight binding
FLI1 = target: T1, FLI1 (Homo sapiens, UniProt Q01543 1-452); conditions: protein: recombinant; tags: N-terminal GST; dsDNA, one strand shown
T1 sequence: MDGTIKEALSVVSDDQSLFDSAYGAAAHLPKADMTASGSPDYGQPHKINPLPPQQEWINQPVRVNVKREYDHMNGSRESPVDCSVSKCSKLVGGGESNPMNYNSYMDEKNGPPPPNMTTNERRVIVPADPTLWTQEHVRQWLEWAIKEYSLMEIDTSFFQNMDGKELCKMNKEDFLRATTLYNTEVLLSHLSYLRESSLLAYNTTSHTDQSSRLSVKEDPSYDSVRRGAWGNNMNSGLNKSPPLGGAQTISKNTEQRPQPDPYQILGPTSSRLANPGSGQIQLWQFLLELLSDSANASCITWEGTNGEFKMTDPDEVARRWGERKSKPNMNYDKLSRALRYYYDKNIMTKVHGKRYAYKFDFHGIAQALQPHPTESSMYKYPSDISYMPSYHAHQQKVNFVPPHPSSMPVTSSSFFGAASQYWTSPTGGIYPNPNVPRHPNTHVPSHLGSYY
How it was run: (§1)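 A tag-only sample was pooled with DNA-barcoded human transcription factors that had been expressed in yeast as GST fusions and captured on glutathione beads. The pools were incubated for 30 min at room temperature with 200 nmole of a random double-stranded 16-mer DNA library in Tris/NaCl/DTT/glycerol buffer, then washed, crosslinked with 0.1% formaldehyde, proximity-ligated (BsaI/T4 ligase, 1 h, 37 °C), PCR-amplified and sequenced on an Illumina NextSeq500. Binding signal is each hexamer's read frequency for a factor divided by its frequency for the tag-only sample.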

ELK1 = target: T2, ELK1 (Homo sapiens, UniProt P19419 1-428); conditions: protein: recombinant; tags: N-terminal GST; dsDNA, one strand shown
T2 sequence: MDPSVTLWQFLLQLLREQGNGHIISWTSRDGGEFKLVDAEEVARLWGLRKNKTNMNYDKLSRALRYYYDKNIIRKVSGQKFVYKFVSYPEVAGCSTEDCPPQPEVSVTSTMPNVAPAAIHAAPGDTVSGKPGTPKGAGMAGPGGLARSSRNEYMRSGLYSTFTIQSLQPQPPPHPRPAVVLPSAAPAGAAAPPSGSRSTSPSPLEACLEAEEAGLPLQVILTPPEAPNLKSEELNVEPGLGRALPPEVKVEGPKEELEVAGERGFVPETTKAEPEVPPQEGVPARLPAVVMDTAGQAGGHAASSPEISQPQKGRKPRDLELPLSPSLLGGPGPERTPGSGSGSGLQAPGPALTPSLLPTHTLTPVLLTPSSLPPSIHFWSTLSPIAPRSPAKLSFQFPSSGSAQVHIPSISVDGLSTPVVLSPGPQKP
How it was run: as §1

GABPA = target: T3, GABPA (Homo sapiens, UniProt Q06546 1-454); conditions: protein: recombinant; tags: N-terminal GST; dsDNA, one strand shown
T3 sequence: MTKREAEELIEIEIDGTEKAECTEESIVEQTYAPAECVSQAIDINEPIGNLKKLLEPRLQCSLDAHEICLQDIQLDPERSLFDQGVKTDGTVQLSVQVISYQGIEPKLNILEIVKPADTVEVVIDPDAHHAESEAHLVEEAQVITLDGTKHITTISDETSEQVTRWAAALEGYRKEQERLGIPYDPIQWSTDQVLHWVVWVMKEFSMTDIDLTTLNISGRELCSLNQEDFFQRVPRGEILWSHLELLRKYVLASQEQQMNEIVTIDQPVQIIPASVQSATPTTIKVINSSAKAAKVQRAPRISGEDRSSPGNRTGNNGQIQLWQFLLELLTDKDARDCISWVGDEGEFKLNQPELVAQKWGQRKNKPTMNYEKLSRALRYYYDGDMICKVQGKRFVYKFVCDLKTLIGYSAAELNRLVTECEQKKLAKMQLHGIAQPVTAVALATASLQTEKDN
How it was run: as §1

ERG = target: T4, ERG (Homo sapiens, UniProt P11308 1-479); conditions: protein: recombinant; tags: N-terminal GST; dsDNA, one strand shown
T4 sequence: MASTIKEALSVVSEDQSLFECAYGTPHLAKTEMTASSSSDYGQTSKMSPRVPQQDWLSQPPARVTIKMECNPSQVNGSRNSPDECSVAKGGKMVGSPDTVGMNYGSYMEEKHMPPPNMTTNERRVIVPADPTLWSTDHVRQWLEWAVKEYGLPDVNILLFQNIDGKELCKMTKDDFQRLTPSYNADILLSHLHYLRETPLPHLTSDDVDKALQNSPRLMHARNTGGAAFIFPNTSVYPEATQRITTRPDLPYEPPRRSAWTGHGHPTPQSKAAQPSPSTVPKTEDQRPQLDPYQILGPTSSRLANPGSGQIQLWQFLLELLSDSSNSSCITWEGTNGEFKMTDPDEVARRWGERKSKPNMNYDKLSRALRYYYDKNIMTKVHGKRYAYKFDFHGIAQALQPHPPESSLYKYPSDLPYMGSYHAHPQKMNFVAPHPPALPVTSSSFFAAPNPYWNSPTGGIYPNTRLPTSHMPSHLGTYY
How it was run: as §1

ELF1 = ELF1 (Homo sapiens, UniProt P32519 1-619); conditions: protein: recombinant; tags: N-terminal GST; dsDNA, one strand shown
Chain of ELF1 (P32519 whole entry): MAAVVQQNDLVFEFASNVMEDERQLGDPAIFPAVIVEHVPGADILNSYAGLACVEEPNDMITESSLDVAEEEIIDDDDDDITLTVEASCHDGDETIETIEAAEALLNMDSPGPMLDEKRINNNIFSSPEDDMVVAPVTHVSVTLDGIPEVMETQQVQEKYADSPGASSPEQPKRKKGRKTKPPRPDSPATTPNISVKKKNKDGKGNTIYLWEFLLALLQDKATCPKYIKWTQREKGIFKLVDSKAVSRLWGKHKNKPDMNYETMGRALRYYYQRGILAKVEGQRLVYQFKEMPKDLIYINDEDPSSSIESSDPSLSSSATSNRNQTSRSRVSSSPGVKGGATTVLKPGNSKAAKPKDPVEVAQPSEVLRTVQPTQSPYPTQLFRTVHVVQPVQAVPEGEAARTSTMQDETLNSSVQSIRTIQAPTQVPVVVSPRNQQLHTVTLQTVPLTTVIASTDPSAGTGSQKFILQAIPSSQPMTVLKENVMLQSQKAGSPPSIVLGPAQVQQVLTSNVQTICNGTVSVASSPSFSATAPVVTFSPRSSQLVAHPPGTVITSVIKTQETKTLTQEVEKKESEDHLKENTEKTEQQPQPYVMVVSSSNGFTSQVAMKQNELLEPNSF
How it was run: as §1

EHF = target: T5, EHF (Homo sapiens, UniProt Q9NZC4 1-300); conditions: protein: recombinant; tags: N-terminal GST; dsDNA, one strand shown
T5 sequence: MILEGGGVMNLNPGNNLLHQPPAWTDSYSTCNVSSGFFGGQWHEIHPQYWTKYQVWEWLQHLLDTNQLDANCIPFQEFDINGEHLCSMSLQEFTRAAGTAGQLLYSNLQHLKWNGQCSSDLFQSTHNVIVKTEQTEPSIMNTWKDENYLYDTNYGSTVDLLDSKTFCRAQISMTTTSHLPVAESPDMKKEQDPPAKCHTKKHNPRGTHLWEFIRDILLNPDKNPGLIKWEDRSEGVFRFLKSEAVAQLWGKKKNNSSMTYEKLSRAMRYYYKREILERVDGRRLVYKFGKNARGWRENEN
How it was run: as §1

SPI1 = SPI1 (Homo sapiens, UniProt P17947 1-270); conditions: protein: recombinant; tags: N-terminal GST; dsDNA, one strand shown
How it was run: as §1

SPIB = SPIB (Homo sapiens, UniProt Q01892 1-262); conditions: protein: recombinant; tags: N-terminal GST; dsDNA, one strand shown
Chain of SPIB (Q01892 whole entry): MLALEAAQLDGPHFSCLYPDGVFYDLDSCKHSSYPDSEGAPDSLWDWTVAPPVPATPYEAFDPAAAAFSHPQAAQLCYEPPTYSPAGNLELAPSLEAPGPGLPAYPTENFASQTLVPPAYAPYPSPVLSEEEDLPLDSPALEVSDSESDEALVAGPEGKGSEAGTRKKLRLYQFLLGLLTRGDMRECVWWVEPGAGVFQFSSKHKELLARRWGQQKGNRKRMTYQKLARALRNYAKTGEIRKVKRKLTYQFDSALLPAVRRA
How it was run: as §1

ELK3 = target: T6, ELK3 (Homo sapiens, UniProt P41970 1-407); conditions: protein: recombinant; tags: N-terminal GST; dsDNA, one strand shown
T6 sequence: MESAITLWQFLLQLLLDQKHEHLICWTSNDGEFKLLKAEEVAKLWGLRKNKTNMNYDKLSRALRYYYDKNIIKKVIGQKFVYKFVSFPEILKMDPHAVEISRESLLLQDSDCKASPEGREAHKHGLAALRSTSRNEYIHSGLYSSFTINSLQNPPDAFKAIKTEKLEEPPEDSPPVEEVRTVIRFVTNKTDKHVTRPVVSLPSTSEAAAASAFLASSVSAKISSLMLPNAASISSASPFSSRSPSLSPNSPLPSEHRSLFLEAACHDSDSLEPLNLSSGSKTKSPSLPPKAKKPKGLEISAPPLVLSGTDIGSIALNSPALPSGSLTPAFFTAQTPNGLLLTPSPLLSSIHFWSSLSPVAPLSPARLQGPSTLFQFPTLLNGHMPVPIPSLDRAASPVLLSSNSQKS
How it was run: as §1

FEV = target: T7, FEV (Homo sapiens, UniProt Q99581 1-238); conditions: protein: recombinant; tags: N-terminal GST; dsDNA, one strand shown
T7 sequence: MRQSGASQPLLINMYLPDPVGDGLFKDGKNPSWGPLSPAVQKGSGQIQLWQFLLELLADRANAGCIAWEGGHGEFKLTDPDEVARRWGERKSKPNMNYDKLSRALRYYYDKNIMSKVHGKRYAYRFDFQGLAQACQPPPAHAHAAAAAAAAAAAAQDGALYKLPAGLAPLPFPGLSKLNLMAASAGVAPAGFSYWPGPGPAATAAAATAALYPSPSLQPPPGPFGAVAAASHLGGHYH
How it was run: as §1

ETV5 = ETV5 (Homo sapiens, UniProt P41161 1-510); conditions: protein: recombinant; tags: N-terminal GST; dsDNA, one strand shown
Chain of ETV5 (P41161 whole entry): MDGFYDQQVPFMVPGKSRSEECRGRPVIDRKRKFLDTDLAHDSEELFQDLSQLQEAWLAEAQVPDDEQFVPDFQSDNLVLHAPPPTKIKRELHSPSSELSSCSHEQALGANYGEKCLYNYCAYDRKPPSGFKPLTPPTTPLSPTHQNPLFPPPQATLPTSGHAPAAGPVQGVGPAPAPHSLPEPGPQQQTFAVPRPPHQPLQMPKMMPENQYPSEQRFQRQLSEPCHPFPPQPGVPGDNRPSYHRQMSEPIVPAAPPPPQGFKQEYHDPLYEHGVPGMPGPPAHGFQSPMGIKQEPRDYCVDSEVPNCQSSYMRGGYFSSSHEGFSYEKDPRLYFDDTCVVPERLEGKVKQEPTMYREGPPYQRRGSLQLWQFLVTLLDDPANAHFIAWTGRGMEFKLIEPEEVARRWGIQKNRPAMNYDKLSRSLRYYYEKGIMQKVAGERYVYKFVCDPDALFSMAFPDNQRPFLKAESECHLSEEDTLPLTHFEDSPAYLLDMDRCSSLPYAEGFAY
How it was run: as §1

HSF1 = HSF1 (Homo sapiens, UniProt Q00613 1-529); conditions: protein: recombinant; tags: N-terminal GST; chain copies: 3; dsDNA, one strand shown
Chain of HSF1 (Q00613 whole entry): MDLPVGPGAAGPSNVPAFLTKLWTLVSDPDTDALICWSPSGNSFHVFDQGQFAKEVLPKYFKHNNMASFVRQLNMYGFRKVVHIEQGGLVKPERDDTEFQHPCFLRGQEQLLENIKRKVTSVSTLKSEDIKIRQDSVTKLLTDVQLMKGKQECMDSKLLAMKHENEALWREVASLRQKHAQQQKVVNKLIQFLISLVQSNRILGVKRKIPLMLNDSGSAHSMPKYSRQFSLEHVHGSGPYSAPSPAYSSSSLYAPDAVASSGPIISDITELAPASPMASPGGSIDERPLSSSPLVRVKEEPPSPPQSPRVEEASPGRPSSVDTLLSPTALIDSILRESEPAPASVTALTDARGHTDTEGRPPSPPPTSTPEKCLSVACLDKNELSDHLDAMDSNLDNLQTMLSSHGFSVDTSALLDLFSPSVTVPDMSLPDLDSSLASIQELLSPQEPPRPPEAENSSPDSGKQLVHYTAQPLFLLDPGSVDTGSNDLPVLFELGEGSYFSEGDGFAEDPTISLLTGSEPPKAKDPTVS
How it was run: as §1

SPIC = target: T8, SPIC (Homo sapiens, UniProt Q8N5J4 1-248); conditions: protein: recombinant; tags: N-terminal GST; dsDNA, one strand shown
T8 sequence: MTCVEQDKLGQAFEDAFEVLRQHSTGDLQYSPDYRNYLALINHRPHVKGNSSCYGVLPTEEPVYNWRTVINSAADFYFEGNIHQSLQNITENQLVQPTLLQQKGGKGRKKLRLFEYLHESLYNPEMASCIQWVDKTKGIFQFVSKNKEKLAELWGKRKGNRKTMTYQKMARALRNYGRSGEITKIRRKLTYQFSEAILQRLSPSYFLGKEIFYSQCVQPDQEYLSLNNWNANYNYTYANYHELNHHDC
How it was run: as §1

ELF4 = ELF4 (Homo sapiens, UniProt Q99607 1-663); conditions: protein: recombinant; tags: N-terminal GST; dsDNA, one strand shown
Chain of ELF4 (Q99607 whole entry): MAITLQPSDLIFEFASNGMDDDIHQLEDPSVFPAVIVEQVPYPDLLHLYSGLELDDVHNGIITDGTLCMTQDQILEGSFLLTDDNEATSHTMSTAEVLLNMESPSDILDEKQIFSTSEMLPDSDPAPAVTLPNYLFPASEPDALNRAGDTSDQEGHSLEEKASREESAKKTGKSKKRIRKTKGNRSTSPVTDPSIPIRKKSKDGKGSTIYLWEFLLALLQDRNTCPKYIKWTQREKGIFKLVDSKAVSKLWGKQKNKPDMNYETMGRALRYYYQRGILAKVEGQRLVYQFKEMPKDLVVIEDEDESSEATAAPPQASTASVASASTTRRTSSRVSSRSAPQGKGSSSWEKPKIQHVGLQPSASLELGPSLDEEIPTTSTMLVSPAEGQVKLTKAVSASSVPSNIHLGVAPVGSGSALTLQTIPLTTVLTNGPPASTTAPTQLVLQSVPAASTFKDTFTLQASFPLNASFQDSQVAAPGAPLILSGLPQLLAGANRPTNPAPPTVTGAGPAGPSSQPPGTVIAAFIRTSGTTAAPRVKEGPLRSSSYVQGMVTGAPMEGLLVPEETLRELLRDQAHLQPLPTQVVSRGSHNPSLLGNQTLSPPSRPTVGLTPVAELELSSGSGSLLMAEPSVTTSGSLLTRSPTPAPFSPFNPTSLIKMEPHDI
How it was run: as §1

ELK4 = target: T9, ELK4 (Homo sapiens, UniProt P28324-2 1-405); conditions: protein: recombinant; tags: N-terminal GST; dsDNA, one strand shown
T9 sequence: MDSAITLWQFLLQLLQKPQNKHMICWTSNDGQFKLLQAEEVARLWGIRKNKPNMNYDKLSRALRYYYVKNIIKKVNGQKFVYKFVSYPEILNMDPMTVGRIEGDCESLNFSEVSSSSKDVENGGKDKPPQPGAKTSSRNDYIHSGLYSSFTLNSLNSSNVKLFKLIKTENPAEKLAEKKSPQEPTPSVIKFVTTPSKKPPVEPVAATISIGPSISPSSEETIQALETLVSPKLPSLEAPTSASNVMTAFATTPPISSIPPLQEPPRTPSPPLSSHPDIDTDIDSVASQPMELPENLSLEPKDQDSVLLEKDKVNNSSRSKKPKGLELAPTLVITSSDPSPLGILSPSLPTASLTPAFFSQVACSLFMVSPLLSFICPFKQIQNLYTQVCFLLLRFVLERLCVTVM
How it was run: as §1

ETV2 = target: T10, ETV2 (Homo sapiens, UniProt O00321 1-342); conditions: protein: recombinant; tags: N-terminal GST; dsDNA, one strand shown
T10 sequence: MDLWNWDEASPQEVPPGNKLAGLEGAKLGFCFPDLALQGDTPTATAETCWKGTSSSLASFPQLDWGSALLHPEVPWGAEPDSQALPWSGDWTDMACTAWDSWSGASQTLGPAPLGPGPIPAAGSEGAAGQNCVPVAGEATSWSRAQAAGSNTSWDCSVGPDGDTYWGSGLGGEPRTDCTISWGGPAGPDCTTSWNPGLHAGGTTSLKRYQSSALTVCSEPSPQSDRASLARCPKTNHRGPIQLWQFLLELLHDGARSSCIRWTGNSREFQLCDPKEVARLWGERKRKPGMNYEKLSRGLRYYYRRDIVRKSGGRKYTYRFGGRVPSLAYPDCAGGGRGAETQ
How it was run: as §1

ELF3 = target: T11, ELF3 (Homo sapiens, UniProt P78545 1-371); conditions: protein: recombinant; tags: N-terminal GST; dsDNA, one strand shown
T11 sequence: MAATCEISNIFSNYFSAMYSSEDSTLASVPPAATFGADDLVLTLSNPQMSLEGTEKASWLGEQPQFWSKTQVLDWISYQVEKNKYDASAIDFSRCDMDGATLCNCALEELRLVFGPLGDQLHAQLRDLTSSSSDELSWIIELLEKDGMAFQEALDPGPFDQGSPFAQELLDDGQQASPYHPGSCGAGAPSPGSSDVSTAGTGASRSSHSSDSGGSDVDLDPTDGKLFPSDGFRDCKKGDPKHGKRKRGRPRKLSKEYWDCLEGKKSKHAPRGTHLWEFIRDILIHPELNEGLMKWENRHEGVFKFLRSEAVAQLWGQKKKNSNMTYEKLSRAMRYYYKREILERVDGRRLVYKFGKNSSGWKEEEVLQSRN
How it was run: as §1

CRX = CRX (Homo sapiens, UniProt O43186 1-299); conditions: protein: recombinant; tags: N-terminal GST; dsDNA, one strand shown
Chain of CRX (O43186 whole entry): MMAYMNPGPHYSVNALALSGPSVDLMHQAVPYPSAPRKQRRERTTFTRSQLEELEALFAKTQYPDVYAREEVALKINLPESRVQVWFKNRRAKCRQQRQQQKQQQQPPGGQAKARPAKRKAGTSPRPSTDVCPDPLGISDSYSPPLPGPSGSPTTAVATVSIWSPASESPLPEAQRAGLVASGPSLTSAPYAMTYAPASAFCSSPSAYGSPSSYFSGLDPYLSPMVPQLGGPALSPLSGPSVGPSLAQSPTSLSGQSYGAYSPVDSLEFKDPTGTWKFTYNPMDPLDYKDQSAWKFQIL
How it was run: as §1

ETV1 = ETV1 (Homo sapiens, UniProt P50549 1-477); conditions: protein: recombinant; tags: N-terminal GST; dsDNA, one strand shown
Chain of ETV1 (P50549 whole entry): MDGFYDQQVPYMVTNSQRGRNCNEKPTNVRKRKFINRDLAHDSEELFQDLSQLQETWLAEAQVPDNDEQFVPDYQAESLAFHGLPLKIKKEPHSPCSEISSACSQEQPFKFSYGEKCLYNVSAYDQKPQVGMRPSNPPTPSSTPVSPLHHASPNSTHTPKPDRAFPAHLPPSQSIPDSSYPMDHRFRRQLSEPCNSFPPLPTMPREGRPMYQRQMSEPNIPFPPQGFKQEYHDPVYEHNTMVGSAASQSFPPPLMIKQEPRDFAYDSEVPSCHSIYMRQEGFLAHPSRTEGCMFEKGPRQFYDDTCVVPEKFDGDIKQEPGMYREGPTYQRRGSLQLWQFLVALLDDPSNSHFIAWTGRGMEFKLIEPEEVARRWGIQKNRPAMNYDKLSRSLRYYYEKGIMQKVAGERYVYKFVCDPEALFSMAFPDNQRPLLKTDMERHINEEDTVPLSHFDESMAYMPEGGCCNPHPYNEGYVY
How it was run: as §1

For CTCCAG, the binding signal (FLI1) was 1.08 fold enrichment (6-mer frequency, TF over GST control), the binding signal (ELK1) was 1.12 fold enrichment (6-mer frequency, TF over GST control) and the binding signal (GABPA) was 1.26 fold enrichment (6-mer frequency, TF over GST control). For the same sequence, the binding signal (ERG) was 1.16 fold enrichment (6-mer frequency, TF over GST control), the binding signal (ELF1) was 1.19 fold enrichment (6-mer frequency, TF over GST control) and the binding signal (EHF) was 1.17 fold enrichment (6-mer frequency, TF over GST control). For the same sequence, the binding signal (SPI1) was 1.21 fold enrichment (6-mer frequency, TF over GST control), the binding signal (SPIB) was 1.23 fold enrichment (6-mer frequency, TF over GST control) and the binding signal (ELK3) was 1.29 fold enrichment (6-mer frequency, TF over GST control). The binding signal (FEV) was 1.13 fold enrichment (6-mer frequency, TF over GST control), the binding signal (ETV5) was 1.17 fold enrichment (6-mer frequency, TF over GST control) and the binding signal (HSF1) was 1.65 fold enrichment (6-mer frequency, TF over GST control). For the same sequence, the binding signal (SPIC) was 1.16 fold enrichment (6-mer frequency, TF over GST control), the binding signal (ELF4) was 1.21 fold enrichment (6-mer frequency, TF over GST control) and the binding signal (ELK4) was 1.18 fold enrichment (6-mer frequency, TF over GST control). The binding signal (ETV2) was 1.33 fold enrichment (6-mer frequency, TF over GST control), the binding signal (ELF3) was 1.02 fold enrichment (6-mer frequency, TF over GST control) and the binding signal (CRX) was 1.1 fold enrichment (6-mer frequency, TF over GST control). The binding signal (ETV1) was 1.16 fold enrichment (6-mer frequency, TF over GST control).
